Pf growth 96h: P. falciparum growth inhibition at 96 hours | Potency, µM (top dose mostly 28.7 µM), for inactives: at the highest dose activity change, negative = inhibition, hits mostly inhibitors | hit rate 6.9% among 320,000 | AID 504834 | P. falciparum luciferase reporter growth, 96 h; further: potency means the concentration at half of the fitted maximal effect
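Cell-based qHTS: luciferase-tagged P. falciparum in erythrocytes (2% hematocrit, 0.05% parasitemia final) incubated with compounds for 96 hours, 37 C, 5% CO2; luciferase detection reagent then added and luminescence measured.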
HCV inh: HCV inhibition. AID 651820. hit rate 3.4% among 340,000. Potency, µM (top dose mostly 41.8 µM), without a hit: top-dose activity change, negative = inhibition, usual class: inhibitors. Huh7.5.1 HCVcc-Cre infection, luciferase reporter, 44 h; further: potency means the concentration at half of the fitted maximal effect
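Cells seeded at 1,000/well and cultured 4 h, then compounds added followed by HCVcc-Cre virus (~0.5 moi). After 44 h further culture, luciferase substrate was added, plates held 15 min at room temperature, and luminescence read for 15 sec.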
HCMV inh: inhibitors of human cytomegalovirus | hit rate 4.5% among 410,000 | HFF cells, HCMV-luciferase reporter, 72 h; active compounds read low | activity change, negative = inhibition, % at 57.5 µM; in the data active means activity change below about -60%; inconclusive means no clear call, values can overlap the other calls; inactive means above about -39%
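Cell-based, HFFs, 1000 cells/well, 16 h 37C; cpds in DMSO + HCMV-luc, MOI 1 PFU/cell; 72 h 37C; OneGlo luminescence after 5 min RT; norm. to buffer vs Salinomycin 10uM.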
Pf growth 48h: P. falciparum growth inhibition at 48 hours (one generation); P. falciparum luciferase growth in erythrocytes, 48 h; Potency, µM (top dose mostly 28.7 µM), without a hit: top-dose activity change, negative = inhibition, usual class: inhibitors; hit rate 5.9% among 310,000; AID 504832; further: potency means the concentration at half of the fitted maximal effect
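A one-generation exposure of luciferase-tagged malaria parasites in RPMI 1640/Albumax erythrocyte culture, 37 C and 5% CO2. Inhibition is inferred from decreased luminescence after adding detection reagent.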
Numbers without * were called inactive; ? = inconclusive; . = no result given; ! = not active in a repeat; [ ] = remark or other dose. Rows were chosen to be rich in hits. Some 13% of all compounds tested hit in one or more screens of this group. Unless noted, the call rests on the fitted dose curve; in most records, active means well fitted inhibition curve with a large enough effect; inconclusive means small, poorly fitted or top-dose-only effect, or another doubt; inactive means no such curve, though single readings can be large or run the other way. On the % scale 0 is the no-effect control and ±100 the full control effect.

SMILES	Pf growth 96h	HCV inh	HCMV inh	Pf growth 48h
Cc1cccc(C)c1NC(=O)c1cc(-c2ccccn2)nc2ccccc12	?	-23.7%	69.4	-26.1%
COc1cc(NC(=O)c2cc(-c3cccnc3)nc3ccc(Br)cc23)cc(OC)c1	-20.9%	?	-37.0	?
O=C(O)C1C(c2ccccc2)C(C(=O)OCCCO)C1c1ccccc1 (configuration not stated)	.	26.6%	20.6	.
O=C(NC(Cc1ccccc1)C(=O)O)/C(=C/c1ccccc1)NC(=O)c1ccco1 (configuration not stated)	5.22µM*	13.5%	37.7	24.7%
Cc1cc(C)c(OCCCCN2CCNCC2)c(C)c1	3.29µM*	?	19.5	?
CCOc1ccc(N(CC(=O)OC)S(=O)(=O)c2ccc(OC)c(OC)c2)cc1	37.0%	9.3%	2.9	-15.4%
O=C(Nc1c(C(=O)N2CCOCC2)oc2ccccc12)c1cccc([N+](=O)[O-])c1	13.1µM*	?	-36.4	-4.0%
O=C(Nc1ccc(-c2ccco2)cc1)C1CCCN(Cc2ccc(CO)o2)C1 (configuration not stated)	0.5%	?	2.0	?
C#CCOCCOCCOCCNc1nc(N2CCN(C(=O)CCCCCCCCCCNC(=O)[C@H](CCCCN)n3cc(C)nn3)CC2)nc(N2CCN(C(=O)CCCCCCCCCCNC(=O)[C@@H]([C@H](C)O)n3cc(C)nn3)CC2)n1	1.17µM*	2.82µM*	.	2.08µM*
COc1ccc(Br)cc1/C=C/c1ccc2cccc(O)c2n1	?	?	4.0	2.08µM*
O=S(=O)(Nc1ccc2c(c1)OCCO2)c1cccs1	?	4.4%	-76.7*	?
CC[C@@H](C)C(NC(=O)OC(C)(C)C)c1cn([C@@H](CCCCNC(=O)OC(C)(C)C)C(=O)N2CCN(C(=O)OC(C)(C)C)CC2)nn1 (some centres not stated)	4.15µM*	-14.6%	22.9	?
Cc1cccc(N2CCN(C(=O)c3cccn3-c3nnc(N4CCCCC4)s3)CC2)c1C	.	.	0.0	.
CNS(=O)(=O)c1ccc(NC(=O)c2cc(-c3ccncc3)nc3ccc(Cl)cc23)cc1	44.0%	.	?	13.1µM*
CCCCc1ccc(-n2nc3ccc(NC(=O)c4cc5ccccc5o4)cc3n2)cc1	.	.	-81.6*	.
Cc1ccc(NC(=O)CSc2nccn2-c2ccccc2)cc1	.	.	0.0	.
Cc1ccccc1C(=O)N(Cc1cccs1)C1CCS(=O)(=O)C1 (configuration not stated)	-26.4%	-0.6%	-84.1*	14.8%
Cn1nc(-c2ccc(N3CCCCC3)c(NC(=O)c3ccco3)c2)c2ccccc2c1=O	.	7.08µM*!	-28.9	?
CC(C)Oc1ccc(CNC(=O)C(C)n2ccc3cc(S(=O)(=O)N4CCCCCC4)ccc32)cc1 (configuration not stated)	.	.	6.9	.
CC1CCC(CN2C(Nc3ccccc3)=NC[C@@H]2Cc2ccccc2)CC1 (some centres not stated)	.	7.94µM*	36.0	.
COCCn1c(=NC(=O)c2ccc(S(=O)(=O)N3CCOCC3)cc2)sc2cc(S(N)(=O)=O)ccc21	8.28µM*	?	6.4	?
COc1ccc2[nH]cc(C(=O)CN3CCN(C/C=C/c4ccccc4)CC3)c2c1	10.4µM*	.	29.8	11.7µM*
CCOc1ccc(CCNC(=O)COC(=O)CCc2cc(OC)c(OC)c(OC)c2)cc1OCC	?	-3.9%	8.7	13.1µM*
O=C(NC1CC1)c1cccc(NC(=O)C2CCCC2)c1	.	-0.8%	-31.0	.
COc1cccc(CNc2nc3ccccc3c3nc(-c4cccc(C)c4)nn23)c1	.	.	87.7	.
SMILES	Pf growth 96h	HCV inh	HCMV inh	Pf growth 48h
COc1ccc(/C(O)=C/C(=O)C(=O)Nc2c(C)n(C)n(-c3ccccc3)c2=O)cc1	7.38µM*	0.4%	2.8	25.9%
CC1(C)C(=O)Nc2ccccc2N1C(=O)COC(=O)c1cccc(O)c1	.	-4.7%	4.9	.
CCOc1cc(CO)cc(Br)c1OCC(=O)Nc1ccccc1C	60.6%	?	46.2	-17.4%
CCc1cccc(NC(=O)CSc2ncc3c(n2)-c2ccccc2N(Cc2ccccc2C)S3(=O)=O)c1	.	.	24.1	.
Cc1ccn2c(NC3CCCCC3)c(-c3cccc(SC4CCCCC4)c3)nc2c1	.	?	-25.4	.
NC(=O)C1Cc2ccccc2CN1C(=O)c1nn(Cc2ccccc2)c(=O)c2ccccc12 (configuration not stated)	5.86µM*	3.2%	.	9.28µM*
C=CCn1c(NCc2ccccc2O)nc2ccccc21	?	-11.0%	31.2	?
COc1ccc(CCNC(=O)Cn2cc(S(=O)(=O)Cc3ccc(F)cc3)c3ccccc32)cc1OC	.	.	0.0	.
COCc1cccc(C2=CC(=O)C[C@H](c3ccc(F)cc3)C2)c1	?	-19.0%	10.5	2.33µM*
CC1CCN(CCOc2cccc(Br)c2)CC1	?	1.4%	-22.0	7.7%
COc1ccc(N2CCOCC2)c(NC(=O)c2ccc(Br)o2)c1	9.6%	.	-81.3*	?
CSCCC(C(=O)Nc1c(C)cccc1C)n1c(-c2cnc(C)cn2)nc2ccccc21 (configuration not stated)	.	.	5.5	.
O=C1C=C(c2cccc(Cl)c2)C[C@@H](c2ccc(Cl)cc2)C1	2.08µM*	9.0%	-39.8	3.29µM*
COCCN1C(=O)COCc2cc(-c3ccc(N(C)C)cc3)ccc21	.	.	47.1	.
COc1ccc(C(CCNCc2ccc(F)cc2)c2ccc(F)cc2)cc1 (configuration not stated)	?	?	?	4.65µM*
O=C(COc1ccccc1F)Nc1ccc(OCc2cc(=O)n3ccccc3n2)cc1	.	.	-61.1*	.
